The supplement of paper PMC6555819

What was measured:
Assay in all cases: PBM binding z-score (relative to random genomic background probes); higher = stronger binding; sequences stand for … in GC…GCGATTGACAGCGTAGAATGAAGG
[1] = tested on: PPARg:RXRa IVT, anti-PPARg (NR concentration 270 nM, RXRa partner concentration 90 nM)
Outline: (§1)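 Custom Agilent 4×180K protein-binding microarrays carried double-stranded probes. Their 34-nt variable regions held direct-repeat seeds, single-nucleotide variants, half-site ablations and random human genomic background sequences. Arrays were incubated 1 h with ligand-free nuclear receptor dimers in PBS pH 7.4, 2% milk, 0.02% Triton X-100, 1 mM DTT, 0.2 mg/mL BSA and 0.4 mg/ml salmon testes DNA. Antibodies against each partner (one per run) detected binding, and scanned fluorescence was regression-normalized. Binding z-scores use random background probes as reference.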

[2] = tested on: PPARg DBDmut:RXRa IVT, anti-PPARg (DBD mutation: PPARg1 K132A/R137A, NR concentration 270 nM, RXRa partner concentration 90 nM)
Outline: as §1

[3] = tested on: PPARg DBDmut IVT, anti-PPARg (DBD mutation: PPARg1 K132A/R137A, NR concentration 270 nM)
Outline: as §1

[4] = tested on: PPARg homodimer (NR concentration 180 nM)
Outline: as §1

[5] = tested on: PXR homodimer (NR concentration 270 nM)
Outline: as §1

[6] = tested on: RARa homodimer (NR concentration 270 nM)
Outline: as §1

[7] = tested on: RARb homodimer (NR concentration 270 nM)
Outline: as §1

[8] = tested on: RARg homodimer (NR concentration 270 nM)
Outline: as §1

[9] = tested on: RXRa DBDmut IVT, anti-RXR (DBD mutation: RXRa K156A/R161A, NR concentration 90 nM)
Outline: as §1

[10] = tested on: THRa:RXRa (NR concentration 90 nM, RXRa partner concentration 90 nM)
Outline: as §1

[11] = tested on: THRa homodimer (NR concentration 90 nM)
Outline: as §1

[12] = tested on: VDR homodimer (NR concentration 270 nM)
Outline: as §1

[13] = tested on: RARg:RXRa (NR concentration 270 nM, RXRa partner concentration 90 nM)
Outline: as §1

[14] = tested on: RXRa homodimer (NR concentration 180 nM)
Outline: as §1

[15] = tested on: PXR:RXRa (NR concentration 270 nM, RXRa partner concentration 90 nM)
Outline: as §1

[16] = tested on: RARa:RXR (NR concentration 270 nM, RXRa partner concentration 90 nM)
Outline: as §1

[17] = tested on: RARb:RXRa (NR concentration 270 nM, RXRa partner concentration 90 nM)
Outline: as §1

Sequence	PBM binding z-score [1]	PBM binding z-score [2]	PBM binding z-score [3]	PBM binding z-score [4]	PBM binding z-score [5]	PBM binding z-score [6]	PBM binding z-score [7]	PBM binding z-score [8]	PBM binding z-score [9]	PBM binding z-score [10]	PBM binding z-score [11]	PBM binding z-score [12]	PBM binding z-score [13]	PBM binding z-score [14]	PBM binding z-score [15]	PBM binding z-score [16]	PBM binding z-score [17]
CAAACAAGGTCACGAAAGGTCAAAGTCGAATGAC	7.11	3.1	3.53	8.44	7.51	5.3	6.14	9.5	4.12	5.17	3.65	5.74	–	–	–	–	–
CAAACTAGGTCACCGAAAGGTCAAAGTCCGCATG	9.24	8.36	7.3	9.63	3.23	4.75	5.37	8.27	2.98	4.72	2.96	4.24	8.9	7.88	–	–	–
CCAACTAGGTCAAAGGACAGTGAAAGGCGACGTA	7.88	–	0.729	1.68	0.436	0.964	3.15	4.53	1.91	2.4	0.765	0.866	–	3.05	1.09	2.36	4.07
CAAACGAGGTCACCGGAAGGTCAAAGTCCGCATG	7.57	4.42	0.844	6.98	6.23	2.61	6.03	8.7	4.24	–	4.61	6	–	–	–	–	–
ATCGAAAGGTCAAAGGTGAGTATACCCACCCGAA	6.1	3.13	3.86	4.41	1.6	3.03	5.31	8.44	3.46	4.31	0.712	2.97	–	–	–	–	–
CGAACTAGGTCTAAGGACAGTGAAAGGCGACGTA	1.78	–	-0.598	-0.156	-0.563	-0.52	0.133	0.382	0.0916	2.65	1.96	-0.112	-0.0449	0.0481	-0.521	0.0659	0.287
CCGAGTAGGTTACGAGGGGTCATTCAGTGCGAAT	4.3	–	–	4.32	10.4	1.29	3.68	3.76	1.89	–	0.607	5.41	5.1	5.85	–	6.71	3.35
CCGAGGAGGTTACGAGGGGGCATTCAGTGCGAAT	3.07	–	–	1.6	6.9	-0.256	2.52	3.17	2.24	4.49	0.537	3.87	4.21	3.28	6.25	3.97	2.89
CTATGTGGGTTAAGGGGGTCATTCAGTTTGAAAG	7.71	–	–	6.11	12.1	3.73	4.44	4.42	3.34	4.29	3.69	6.5	5.36	6.11	6.07	5.68	3.91
TGTCAAAGTTCAAAGGTCACGTAAGTATCCACAC	6.64	4.45	3.14	6.73	5.82	5.52	5.93	9.03	4.57	–	1.88	5.69	–	–	–	–	–
CTATGTAGGTTAAGGGAGTCATTCAGTTTGAAAG	6.74	–	–	0.863	0.389	0.236	0.609	0.44	0.0971	0.572	-0.282	0.283	–	0.802	–	0.462	0.814
CGAACTAGGTCGCCAGGACAGTGAAGAGGTTGGA	5.49	–	-0.449	-0.09	-0.264	-0.715	1.04	1.27	0.47	1.68	0.578	-0.15	0.757	0.761	-0.103	0.141	1.48
CAAACAAGGTCACCGGAAGGTCAAAGTCCGCATG	6.66	3.88	3.51	10.2	4.84	5.98	5.88	8.72	4.24	–	4.44	5.94	–	–	–	–	–
CAAACGAGGTCACAGAGGTCAAAGTCCGTGCGTA	7.63	3.35	5.12	7.88	15.3	5.39	5.83	9.3	4.98	–	5.02	10.5	–	–	–	–	–
TCGTGTAGGTTACGGGGGCATTCAGGGATGAAGA	6.27	–	–	3.1	2.98	1.46	2.92	3.31	2.75	4.09	2.66	3.98	4.09	3.35	3.98	3.71	3.34
CTATGTAGGTTAGGGGGGTCATTCAGTTTGAAAG	6.9	–	–	4.93	11.2	3.17	4.06	4.91	3.23	4.21	3.25	6.97	5.7	5.83	6.22	5.88	4.13
CCGAGTAGGTTACTAGGGGGCATTCAGTGCGAAT	4.9	–	–	1.47	6.49	0.177	2.16	2.1	1.4	3.57	0.676	3.59	2.46	1.72	4.21	2.34	1.92
TCTCGGAGGTCACGAAAGGTCAGAGCTCGACATC	6.3	1.39	2.35	6.9	3.6	5.11	6.12	9.26	3.38	–	2.36	3.58	–	–	–	–	–
ACTCGGAGGTCAAAGGTCAGAGCTACGCCAGTGA	6.2	2.13	2.31	6.27	1.87	3.86	5.48	8.15	3.82	–	1.5	3.99	–	–	–	–	–
TGTCAAAGGTCAAAGGTAACGTAAGTATCCACAC	7.56	5.45	6.39	5.28	1.31	3.71	5.11	8.8	3.15	4.47	0.695	2.81	–	–	–	–	–
TCTAGTGGGTCAAAGGTCACACACTCGAAATGCG	8.52	2.65	1.71	4.18	1.74	2.97	5.22	7.49	2.07	4.61	1.7	2.84	–	–	–	–	–

Sequence	PBM binding z-score [1]	PBM binding z-score [2]	PBM binding z-score [3]	PBM binding z-score [4]	PBM binding z-score [5]	PBM binding z-score [6]	PBM binding z-score [7]	PBM binding z-score [8]	PBM binding z-score [9]	PBM binding z-score [10]	PBM binding z-score [11]	PBM binding z-score [12]	PBM binding z-score [13]	PBM binding z-score [14]	PBM binding z-score [15]	PBM binding z-score [16]	PBM binding z-score [17]
ACTTAGGGGTCAACGAGGTTATAGCACGCGTATA	5.93	2.39	2.86	3.01	9.1	2.38	5.02	7.64	4.82	–	1.8	6.45	–	–	–	–	–
CGAACGAGGTCAAAGGACAGTGAAAGGCGACGTA	6.29	–	3.98	6.42	1.74	0.557	3.88	6.17	4.61	3.88	1.79	3.52	6.46	6.91	5.26	5.86	5.01
CGAACGAGGTCACCAGGACAGTGAAGAGGTTGGA	6.99	–	-0.0539	3.06	0.985	1.08	4.89	7.24	4.32	4.66	3.86	3.87	7.15	–	5.37	5.85	–
TGTCAAAGTTCAAAGGTTACGTAAGTATCCACAC	5.16	1.58	1.43	3.27	4.04	1.12	4.75	6.76	4.3	4.44	0.193	4.2	–	–	–	–	–
CCGAATAGGTTACGAGGGGGCATTCAGTGCGAAT	3.59	–	–	2.64	5.9	0.865	2.69	2.87	1.75	4.03	0.692	3.51	3.99	3.03	5.5	3.8	2.89
CAAACGAGGTCAAAGGTCAAAGTCGAGCCAACCA	8.38	5.96	5.7	7.87	5.27	6.67	5.59	8.66	4.97	–	3.26	6.2	–	–	–	–	–
TCGAGTAGGTCACGGGGGCATTCAGGGATGAAGA	7.67	–	–	3.98	1.77	1.36	4.32	6.69	2.23	4.48	1.6	3.74	6.77	6.31	4.92	5.53	4.66
CGAACTAGGTCAAAGGACATTGAAAGGCGACGTA	8.46	–	2.63	2.37	0.177	0.467	3.01	4.34	1.63	2.82	0.495	0.442	4.1	3.33	1.39	2.7	3.96
CGTCAAAGGTCATAGGAGGTCAGTGAAGACAGAT	6.23	1.59	3.77	5.41	4.17	3.82	5.95	8.6	3.88	–	1.85	3.84	–	–	–	–	–
CGAACAAGGTCACCAGGACAGTGAAGAGGTTGGA	6.18	–	1.95	4.85	1.1	3.06	4.07	6.95	3.8	4.15	3.1	2.83	6.81	7.03	4.68	5.71	5.3
CTATGTAGGTCAAGGGGGTCATTCAGTTTGAAAG	9.07	–	–	5.3	13.1	2.29	4.85	6.93	3.29	4.27	2.15	7.37	7.26	7.64	–	–	5.06
CTATGTAGGTTACGGGGGTCATTCAGTTTGAAAG	7.98	–	–	2.65	10.9	0.56	4.09	4.59	2.61	4.12	2.03	5.93	5.91	6.14	6.2	6.09	3.71
CAAACGAGGTCAAGGTCAAAGTCGGTTTGTGCCA	7.3	3.16	1.96	4.15	4.12	2.66	5.54	8.18	4.52	–	4.79	6.15	–	–	–	–	–
CAAACGAGGTCACGAAAGGTCAAAGTCGAATGAC	7.7	2.28	3.02	7.67	9.37	5.09	6.1	9.89	4.62	5.28	4.41	6.31	–	–	–	–	–
CAAACAAGGTCAAAGGTCAAAGTCGAGCCAACCA	7.85	4.28	4.16	7.37	4.12	6.18	5.66	8.75	4.5	–	2.79	5.62	–	–	–	–	–
ATATGTAGGTTGGGGTCATTCAGAAAGTAGGGAA	4.46	–	2.36	3.59	3.64	3.34	4.06	3.36	3.69	4.34	3.84	6.23	5.15	7	6.18	6.42	3.75
CGAACTAGGTCAAGGGACAGTGAAAGGCGACGTA	8.18	–	0.0336	1.42	-0.504	0.0645	2.99	4.43	0.75	2.63	0.755	0.0374	3.82	2.43	0.929	1.71	3.92
ATATGTAGGTTAGGGTCAGTCAGAAAGTAGGGAA	6.71	–	1.66	2.59	1.6	2.63	3.34	3.14	1.04	3.32	2.69	1.79	3.08	3.37	2.64	3.41	3.22
GCTTACGGGTCAAAGGTCATAGCATGAATAGAAT	7.02	2.05	1.67	4.66	1.47	2.21	5.12	7.46	3.56	–	1.04	3.19	–	–	–	–	–
CCGAGAAGGTTACGAGGGGGCATTCAGTGCGAAT	2.5	–	–	2.11	5.71	0.612	2.66	3.13	1.65	4.4	0.555	3.67	–	3.45	5.85	4.07	3.24
TATACAGGGTCAAAGGTCAGAGTACGAATGTCGA	6.32	2.47	1.85	2.64	1.68	2.73	5.41	7.28	3.34	–	1.79	4.33	–	–	–	–	–
